PubChem BioAssay (NCI)
The panel holds about 83,000 compounds, 20% with a hit somewhere; the sample as a whole holds those more often.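 Each cell line was grown in a 96-well plate and treated with one concentration of compound for 48 hours. Values below 10 were considered active.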 A number with no mark means an inactive call. Activity calls are given as the source filed them.

Assays:
Assay in all cases: NCI-60 one-dose screen, 48 h (100 = growth as untreated, 0 = no growth, -100 = all killed)
Details in all cases: 10 µM unless noted
HCT-15 colon = test system: HCT-15 colon
HT29 colon = test system: HT29 colon
SNB-75 CNS = test system: SNB-75 CNS
SNB-19 CNS = test system: SNB-19 CNS
U251 CNS = test system: U251 CNS
PC-3 prostate = test system: PC-3 prostate
SK-MEL-5 melanoma = test system: SK-MEL-5 melanoma
UACC-62 melanoma = test system: UACC-62 melanoma
LOX IMVI melanoma = test system: LOX IMVI melanoma
SK-MEL-28 melanoma = test system: SK-MEL-28 melanoma
SK-MEL-2 melanoma = test system: SK-MEL-2 melanoma
EKVX NSCLC = test system: EKVX NSCLC
SN12C renal = test system: SN12C renal
UO-31 renal = test system: UO-31 renal
TK-10 renal = test system: TK-10 renal
ACHN renal = test system: ACHN renal
CAKI-1 renal = test system: CAKI-1 renal
A498 renal = test system: A498 renal
CCRF-CEM leukemia = test system: CCRF-CEM leukemia
MOLT-4 leukemia = test system: MOLT-4 leukemia

SMILES	growth (HCT-15 colon)	growth (HT29 colon)	growth (SNB-75 CNS)	growth (SNB-19 CNS)	growth (U251 CNS)	growth (PC-3 prostate)	growth (SK-MEL-5 melanoma)	growth (UACC-62 melanoma)	growth (LOX IMVI melanoma)	growth (SK-MEL-28 melanoma)	growth (SK-MEL-2 melanoma)	growth (EKVX NSCLC)	growth (SN12C renal)	growth (UO-31 renal)	growth (TK-10 renal)	growth (ACHN renal)	growth (CAKI-1 renal)	growth (A498 renal)	growth (CCRF-CEM leukemia)	growth (MOLT-4 leukemia)
CCN1C(=O)N(CC)C2C1NN=C1SCC(=O)N12 (stereo not given)	82%	59.5%	85.8%	97%	107%	94%	101%	85.8%	107%	96.6%	106%	86.8%	78.9%	58.8%	104%	84.2%	89.2%	112%	40%	57.2%
CN1CCN(Cc2ccc(NC(=O)c3cncc(C#Cc4cncc5ncccc45)c3)cc2C(F)(F)F)CC1	19.7%	-4.72% (active)	13.6%	46.7%	38.8%	23%	19.1%	5.7% (active)	-85.7% (active)	12.4%	-69.1% (active)	39.2%	21.3%	-10.2% (active)	22%	8.35% (active)	-19.7% (active)	-25.5% (active)	3.31% (active)	9.12% (active)
C=C(C)[C@@H]1CC[C@]2(CO)CC[C@]3(C)[C@H](CC[C@@H]4[C@@]5(C)CCC(NCCc6ccc(O)cc6)C(C)(C)[C@@H]5CC[C@]43C)[C@@H]12 (stereo not given in full)	-92.8% (active)	-87.9% (active)	-86.7% (active)	-82.1% (active)	-94.2% (active)	-84.2% (active)	-95.4% (active)	-89.3% (active)	-96.8% (active)	-88.8% (active)	-85% (active)	-52.1% (active)	-88.9% (active)	-96.9% (active)	-94.5% (active)	-100% (active)	-58.5% (active)	6.99% (active)	-41.3% (active)	-43.8% (active)
COC(c1ccc2ccccc2c1)C(C)C(F)F (stereo not given)	112%	98.2%	95.9%	101%	102%	96.6%	112%	93.4%	101%	96.3%	97.8%	100%	98.2%	90.6%	86.4%	100%	95.9%	99.7%	62.2%	99.3%
C=CCn1c(SCC(=O)Nc2ccc(C(=O)/C=C/c3ccc(OC)cc3)cc2)nnc1-c1ccccc1	83.4%	85.3%	70.6%	83.9%	98.1%	67.1%	92.2%	74.5%	87.2%	89.4%	82.4%	88.4%	89.2%	69.4%	98%	92.5%	93.1%	97.3%	84.5%	61.1%
COc1ccc(OC)c(-c2cn3nc(-c4c[nH]c5ccc(Br)cc45)sc3n2)c1	24.6%	10%	45%	75.4%	36.9%	40.9%	75.3%	50.1%	-50.5% (active)	59.5%	86.3%	36.9%	44.2%	45%	62%	38.8%	29.7%	86.1%	32.8%	48.8%
CC1(C)CCC(S(=O)(=O)c2ccc3c(c2)/C(=N\O)c2cc(S(=O)(=O)N4CCN(c5ccc(F)cc5O)CC4)ccc2-3)CC1	-75.1% (active)	-88.7% (active)	-97.6% (active)	-72.7% (active)	-97.7% (active)	-64.2% (active)	-93.6% (active)	-69.7% (active)	-82.6% (active)	-72.2% (active)	-85.6% (active)	-53% (active)	19.8%	-91.4% (active)	-82% (active)	0.0292% (active)	-76.1% (active)	-65.3% (active)	-63.4% (active)	-71.9% (active)
COCCCOc1cc(C[C@@H](C[C@H](N)[C@@H](O)C[C@H](C(=O)NCC(C)(C)C(N)=O)C(C)C)C(C)C)ccc1OC	111%	106%	88.4%	106%	98.7%	90.7%	106%	102%	95%	104%	104%	92.6%	104%	84.4%	109%	101%	89.2%	103%	110%	103%
N=C(N)c1ccc(-c2ccc(-c3ccc(F)cc3)s2)s1	-74.2% (active)	-76.1% (active)	81%	-57.5% (active)	-89.7% (active)	-24.2% (active)	77.6%	-67.9% (active)	-67.2% (active)	83.5%	73.6%	41.4%	-50% (active)	-32.6% (active)	28.5%	-73.7% (active)	0.453% (active)	58.9%	-33.6% (active)	-44.2% (active)
C[C@H]1[C@H](C)CC[C@]2(C(=O)O)CC[C@]3(C)C(=CC[C@@H]4[C@@]5(C)C[C@@H](Cc6cn([C@@H]7O[C@H](CO)[C@@H](O)[C@H](O)[C@H]7O)nn6)[C@H](O)C(C)(C)[C@@H]5CC[C@]43C)[C@H]12	102%	98.4%	88%	98.8%	92.9%	89.8%	94.2%	98.4%	99%	101%	99.9%	96.8%	97.1%	91.8%	89.2%	99.2%	97.2%	80.7%	99.3%	94.2%
COc1cc(OC)cc(C2C(C#N)=C(N)Oc3c2ccc2ccc(O)cc32)c1 (stereo not given)	4.56% (active)	7.81% (active)	72%	26.9%	12.8%	17.6%	-45.6% (active)	28.9%	0.698% (active)	48.6%	21.3%	32.9%	9.97% (active)	18.7%	48.3%	15.8%	21.1%	32.1%	7.39% (active)	7.26% (active)
CC1(C)OC(=O)C(=Cc2cccc(Br)c2)C(=O)O1	108%	92.9%	94.4%	105%	92.9%	89.5%	94.8%	101%	101%	119%	103%	100%	101%	92.9%	101%	117%	100%	94.2%	93.2%	89.9%
N#Cc1c(-c2ccccc2)nc2c(c(-c3ccccc3)nn2-c2ccccc2)c1-c1ccc(N2CCOCC2)cc1	37.3%	52.4%	86.9%	94.5%	65.9%	81.7%	98.8%	106%	51.6%	107%	102%	103%	93.4%	70.3%	101%	103%	81.8%	95.1%	64.6%	62.7%
C#CC#CC#CC#CC#CC#CC#CC#CC[C@H]1OC[C@@H](COC(=O)O[C@@H](C(=O)O[C@H]2C[C@@]3(O)[C@@H](OC(=O)c4ccccc4)[C@@H]4[C@]5(OC(C)=O)CO[C@@H]5C[C@H](O)[C@@]4(C)C(=O)[C@H](OC(C)=O)C(=C2C)C3(C)C)[C@@H](NC(=O)c2ccccc2)c2ccccc2)O1	95.2%	7.9% (active)	32.8%	55.8%	43.4%	45.7%	64.8%	50.9%	41.1%	62.8%	76.2%	75.4%	50.2%	102%	86.5%	89.9%	79.6%	45.4%	36.2%	42.5%
CCN1C(=O)N(CC)C2C1NN=c1s/c(=C3\C(=O)N(CCc4ccccc4)c4ccccc43)c(=O)n12 (stereo not given)	10.7%	0.473% (active)	-4.86% (active)	23.3%	14.5%	20.5%	7.69% (active)	28.1%	10.9%	43.6%	54.7%	43.6%	17.8%	45.4%	64.1%	25.5%	27.7%	-3.18% (active)	5.65% (active)	10.3%
